# Reference: PubChem BioAssay (NCATS)
# Results filed as inconclusive are left out. Entries that show only a call come without a potency. The source made the active and inactive calls. Unless noted, the call rests on the fitted dose curve; in most records, active means well fitted curve in the direction sought with a large enough effect; inconclusive means small, poorly fitted or top-dose-only effect, or another doubt; inactive means no such curve, though single readings can be large; an effect the other way counts as inactive or inconclusive.
# What was measured:
# [1] = target: Aldehyde dehydrogenase, mitochondrial (Homo sapiens) (UniProt P05091); experiment: qHTS for Inhibitors of the Aldehyde Dehydrogenase Family (ALDH2) Confirmatory screens (AID 2061303; active means well fitted inhibition curve with a large enough effect; title and protocol of this record describe different tests; further: nearly all actives have a fitted effect of over 45% in size; further: potency means the concentration at half of the fitted maximal effect); settings: ALDH inhibition qHTS; series mostly up to 45.4 µM
# [2] = qHTS for Inhibitors of the Aldehyde Dehydrogenase Family (ALDH1A2, ALDH1A3, ALDH2, ALDH3A1) (AID 2061307); settings: ALDH inhibition qHTS; series mostly up to 50.3 µM; further: nearly all actives have a fitted effect of over 50% in size; on potency: test system not described further here; potency means the concentration at half of the fitted maximal effect
# [3] = target: Retinaldehyde dehydrogenase 3 (Homo sapiens) (UniProt P47895); experiment: qHTS for Inhibitors of the Aldehyde Dehydrogenase Family (ALDH1A3) Primary screen (AID 2061315); settings: ALDH inhibition qHTS; series mostly up to 56 µM
# [4] = target: Aldehyde dehydrogenase 1A1 (Homo sapiens) (UniProt P00352); experiment: qHTS for Inhibitors of the Aldehyde Dehydrogenase Family (ALDH1A1) Confirmatory screens (AID 2061316); settings: ALDH inhibition qHTS; series mostly up to 47.3 µM; further: nearly all actives have a fitted effect of over 65% in size; further: potency means the concentration at half of the fitted maximal effect
# [5] = target: Retinal dehydrogenase 2 (Homo sapiens) (UniProt O94788); experiment: qHTS for Inhibitors of the Aldehyde Dehydrogenase Family (ALDH1A2) Confirmation screens (AID 2061314); settings: ALDH1A2 enzyme inhibition qHTS confirmation; series mostly up to 45.9 µM; further: nearly all actives have a fitted effect of over 65% in size; further: potency means the concentration at half of the fitted maximal effect
# [6] = target: Aldehyde dehydrogenase, mitochondrial (Homo sapiens) (UniProt P05091); experiment: qHTS for Inhibitors of the Aldehyde Dehydrogenase Family (ALDH2) Primary screen (AID 2061308); settings: ALDH2 enzyme inhibition qHTS, 1536-well; series mostly up to 56 µM; further: nearly all actives have a fitted effect of over 55% in size
# [7] = target: Retinaldehyde dehydrogenase 3 (Homo sapiens) (UniProt P47895); experiment: qHTS for Inhibitors of the Aldehyde Dehydrogenase Family (ALDH1A3) Confirmatory screens (AID 2061311); settings: ALDH inhibition qHTS; series mostly up to 46 µM; further: potency means the concentration at half of the fitted maximal effect; nearly all actives have a fitted effect of over 60% in size
SMILES,Potency [1],Potency [2],Potency [3],Potency [4],Potency [5],Potency [6],Potency [7]
O=C(OCC#CCSc1nnc(-c2ccco2)o1)c1ccc(F)cc1,15.9 µM (active),inactive,inactive,8.96 µM (active),,,
COc1cccc(Cc2nc3ccccc3nc2SCC(=O)N2CCN(c3ccccc3)CC2)c1,inactive,inactive,,inactive,inactive,,
COc1ccnc(NC(=S)N2CCN(c3ccccc3C(F)(F)F)CC2)c1,inactive,14.1 µM (active),,5.65 µM (active),11.3 µM (active),,
Oc1cc(NCCc2cccnc2)cc2cccnc12,inactive,,,,inactive,inactive,0.4 µM (active)
O=C(Cn1nc(-c2ccc(F)cc2)ccc1=O)NCCc1ccccc1,inactive,inactive,inactive,inactive,,,
CC(=O)/C=C1/C(=O)N(C)c2ccccc21,inactive,inactive,,4 µM (active),14.2 µM (active),,
FC(F)(F)c1cc(-c2ccc(CNc3nc(-c4ccncc4)nc4ccccc34)cc2)ccn1,8.91 µM (active),,inactive,,10 µM (active),inactive,2.52 µM (active)
COc1ccc(NC(=O)O[C@@H]2CO[C@H]3[C@@H]2OC[C@@H]3n2nnnc2SCc2ccco2)cc1,inactive,12.9 µM (active),,10.2 µM (active),,,
